Assay results reported in PubChem BioAssay (EPA / NIEHS).
Inconclusive results are not listed. Active and inactive are the calls of the source. How the source made its calls: active means hit-call score of the fitted dose curve at least 0.9, where 1 is the maximum; inconclusive means response in the unintended direction; inactive means score below 0.9.

What follows are molecules tested against Glucocorticoid receptor (Homo sapiens) (UniProt P04150) (assay: ATG_GR_TRANS: Attagene TRANS-FACTORIAL HepG2 Assay for human Glucocorticoid Receptor (GR) (AID 2282978;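 further: activators score as hits since higher reporter transcript over DMSO is fitted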)). Conditions: HepG2 Attagene TRANS GR reporter, mRNA transcription.
Sequence of Glucocorticoid receptor (Homo sapiens) (P04150 whole entry, looked up): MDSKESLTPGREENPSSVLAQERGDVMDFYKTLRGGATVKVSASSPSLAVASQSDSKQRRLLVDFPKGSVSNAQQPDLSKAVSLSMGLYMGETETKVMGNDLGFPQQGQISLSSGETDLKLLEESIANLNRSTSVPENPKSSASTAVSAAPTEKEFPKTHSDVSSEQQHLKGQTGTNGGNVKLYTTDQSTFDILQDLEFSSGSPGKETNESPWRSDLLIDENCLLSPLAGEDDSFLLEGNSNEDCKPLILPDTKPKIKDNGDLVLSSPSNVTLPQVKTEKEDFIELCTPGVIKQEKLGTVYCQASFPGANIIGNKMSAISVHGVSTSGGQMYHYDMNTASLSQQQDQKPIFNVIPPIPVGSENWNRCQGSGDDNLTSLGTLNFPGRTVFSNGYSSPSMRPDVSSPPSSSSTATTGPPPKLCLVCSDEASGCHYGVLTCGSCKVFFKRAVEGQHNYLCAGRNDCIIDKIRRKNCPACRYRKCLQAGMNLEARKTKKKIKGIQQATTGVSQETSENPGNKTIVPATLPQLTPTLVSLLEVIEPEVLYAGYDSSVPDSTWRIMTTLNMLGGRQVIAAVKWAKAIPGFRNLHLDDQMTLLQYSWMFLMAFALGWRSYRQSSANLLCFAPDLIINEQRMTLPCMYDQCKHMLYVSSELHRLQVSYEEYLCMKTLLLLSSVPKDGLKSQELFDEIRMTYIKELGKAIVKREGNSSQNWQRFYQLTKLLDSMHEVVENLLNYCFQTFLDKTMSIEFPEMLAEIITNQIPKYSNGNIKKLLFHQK
Description: ATG_TRANS is a cell-based, multiplexed-readout assay that uses HepG2, a human liver cell line, with measurements taken at 24 hours after chemical dosing in a 24-well plate.ATG_GR_TRANS is one of 30 assay component(s) measured or calculated from the ATG_TRANS assay. It is designed to make measurements of mRNA induction, a form of inducible reporter, as detected with fluorescence intensity signals by Reverse transcription polymerase chain reaction (RT-PCR) and Capillary electrophoresis technology.Data from the assay component ATG_GR_TRANS was analyzed into 1 assay endpoint. This assay endpoint, ATG_GR_TRANS, was analyzed in the positive analysis fitting direction relative to DMSO as the negative control and baseline of activity. Using a type of inducible reporter, measures of mRNA for gain-of-signal activity can be used to understand the reporter gene at the transcription factor-level as they relate to the gene NR3C1. Furthermore, this assay endpoint can be referred to as a primary readout, because this assay has produced multiple assay endpoints where this one serves a reporter gene function. To generalize the intended target to other relatable targets, this assay endpoint is annotated to the nuclear receptor intended target family, where the subfamily is steroidal.
Human liver HepG2 cells are transiently transfected with multiple reporter transcription units (MRTUs) in 6-well plates using FuGene 6 reagent (Roche; 3 ml FuGene/1 mg DNA). The MRTU constructs are regulated by a cis-regulating element (promoter). […] A major difference between the CIS and TRANS system is that in CIS activities of endogenous TFs are measured, whereas the TRANS assay evaluates changes in activities of exogenous, chimeric NR-Gal4 proteins. […] At the end of 24 hour incubation, total RNA was isolated using TriZol reagent (Invitrogen). The isolated RNA is then reverse-transcribed using oligo(dT) primer and Mo-MLV reverse transcriptase (Invitrogen) with DNAse I (Ambion) treatment for 30 min. The one-tenth of the produced cDNA was amplified by PCR using Taq DNA polymerase (Invitrogen) and two reporter sequence-specific primers. The PCR products were fluorescently labeled by primer extension with 6-arboxyfluorescein (6-FAM) 5'-labeled reporter sequence-specific primer (2 min at 95 C, 20 s at 68 C and 10 min at 72 C) and these products were digested with 5U of HpaI (New England Biolabs) for 2h at 37 C. The fragments were purified using Qiaquick PCR columns (Qiagen), analyzed on an ABI 3130xL genetic analyzer (Applied Biosystems) with peak positions identified by using a set of X-rhodamine (ROX)-labeled MapMarker1000 molecular weight standards (BioVentures). The raw capillary electrophoresis data was processed using Attagraph software (Attagene).
In the case of `O=S(=O)(O)CCC(F)(F)C(F)(F)C(F)(F)C(F)(F)C(F)(F)C(F)(F)C(F)(F)C(F)(F)F`, the outcome is reported as “inactive”. `Cc1cc(C)c(O)c(C(C)(C)C)c1` was tested, and the outcome was “inactive”. `CN(C(=O)C(F)(F)C(F)(F)C(F)(F)F)[Si](C)(C)C` was tested, and the outcome was “inactive”. `NCC(F)(F)C(F)(F)C(F)(F)C(F)(F)C(F)(F)C(F)(F)C(F)(F)C(F)(F)F` was tested, and the outcome was “inactive”. With `Cc1ccc(O)cn1` the outcome was “inactive”. In the case of `CCN(CC)c1ccc(C=O)c(O)c1`, the outcome is reported as “inactive”. `CCC/C=C/CO` was tested, and the outcome was “inactive”. For `OCCCC(F)(F)C(F)(F)C(F)(F)C(F)(F)C(F)(F)C(F)(F)C(F)(F)C(F)(F)F`, the outcome was “inactive”. For `O=c1[nH]cccc1O`, the outcome was “inactive”. In the case of `NS(=O)(=O)C(F)(F)C(F)(F)C(F)(F)C(F)(F)C(F)(F)C(F)(F)F`, the outcome is reported as “inactive”. `Cc1ccc(O)c(-n2nc3ccccc3n2)c1` was tested, and the outcome was “inactive”. With `CCc1cc(Cc2cc(CC)c(N)c(CC)c2)cc(CC)c1N` the outcome was “inactive”. With `O=S(=O)(OCC(F)(F)F)C(F)(F)C(F)(F)C(F)(F)C(F)(F)F` the outcome was “inactive”. In the case of `COCCOCCC[Si](C)(O[Si](C)(C)C)O[Si](C)(C)C`, the outcome is reported as “inactive”. With `CSc1ccc(O)cc1C` the outcome was “inactive”. `O=C(O)C(F)(F)C(F)(F)C(F)(F)C(F)(F)C(F)(F)C(F)(F)C(F)F` was tested, and the outcome was “inactive”. In the case of `NC(=O)C(F)(F)C(F)(F)C(F)(F)C(F)(F)C(F)(F)C(F)(F)C(F)(F)F`, the outcome is reported as “inactive”. With `CN(C)C(C)(C)CO` the outcome was “inactive”. For `CCOCOCC`, the outcome was “inactive”. In the case of `CO[Si](CCCOCC1CO1)(OC)OC` (stereo not given), the outcome is reported as “inactive”. In the case of `C=C(C)CCCC`, the outcome is reported as “inactive”. For `OCC(F)(F)C(F)(F)C(F)(F)C(F)(F)C(F)(F)C(F)(F)CO`, the outcome was “inactive”. In the case of `CC(C)CCCC(C)CCO` (stereo not given), the outcome is reported as “inactive”. In the case of `OC(O)C(F)(F)C(F)(F)F`, the outcome is reported as “inactive”. With `CC(=O)c1ccccc1N` the outcome was “inactive”. `OCC1CCCO1` (stereo not given) was tested, and the outcome was “inactive”. `CCCCCCCCCCCCCC[P+](CCCC)(CCCC)CCCC` was tested, and the outcome was “inactive”. With `CCOC(OCC)OCC` the outcome was “inactive”. `CCCCCCCCCc1ccc(OCCO)cc1` was tested, and the outcome was “inactive”. For `OCCCCl`, the outcome was “inactive”. In the case of `C=CC(=O)OCC(F)(F)C(F)(F)C(F)(F)C(F)(F)C(F)(F)C(F)(F)C(F)(F)C(F)F`, the outcome is reported as “inactive”. `CSc1ccc(Cl)cc1` was tested, and the outcome was “inactive”. `CC(=O)C=O` was tested, and the outcome was “inactive”. For `CC1=CCC2C(=O)OC(=O)C2C1` (stereo not given), the outcome was “inactive”. In the case of `CCCCCC/C=C/CCCCCCCC(=O)O`, the outcome is reported as “inactive”. `C=C(C)C(=O)OCC(F)(F)C(F)(F)C(F)(F)C(F)F` was tested, and the outcome was “inactive”. In the case of `CC(C)=CCCC(C)O` (stereo not given), the outcome is reported as “inactive”. With `CC1CCCCC1` the outcome was “inactive”. For `O=C(O)CCC(F)(F)C(F)(F)C(F)(F)C(F)(F)C(F)(F)C(F)(F)C(F)(F)F`, the outcome was “inactive”. In the case of `OCCC(O)CO` (stereo not given), the outcome is reported as “inactive”.
